{"source": "PubChem BioAssay (Tox21)", "note": "Records with an inconclusive call do not appear. Values without a mark were called inactive. The source made the active and inactive calls. Calls follow the shape of the dose curve; as a rule, active = well fitted curve in the direction sought with a large enough effect in the repeat runs; inconclusive = weak or mixed curves; inactive = no such curve, though single readings can be large; an effect the other way counts as inactive or inconclusive. % is scaled to controls: 0 for no effect and ±100 for the full control effect.", "data": [{"test": "qHTS assay to identify small molecule antagonists of the retinoid acid receptor (RAR) signaling pathway - cell viability counter screen (AID 1159551); also: nearly all actives have a fitted effect of over 35% in size", "conditions": "C3RL4 cells viability, ATP luminescence (CellTiter-Glo), 6 h; series mostly up to 92.4 µM; activity change, negative = cytotoxicity: at the top concentration", "summary_of_the_method": "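C3RL4 cells were seeded overnight at 37 C, then treated with compounds plus 1 uM (final) retinol for 6 h at 37 C. Viability was read as ATP by CellTiter-Glo luminescence after 30 min at room temperature.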", "values": [{"smiles": "CNC(=O)c1c(I)c(NC(=O)CCCCC(=O)Nc2c(I)c(C(=O)O)c(I)c(C(=O)NC)c2I)c(I)c(C(=O)O)c1I", "activity change, negative = cytotoxicity": "-1.56% [at 42.5 µM]"}, {"smiles": "CC1=CC(=O)CCC1", "activity change, negative = cytotoxicity": "2.69%"}, {"smiles": "COc1ccc(COC=O)cc1", "activity change, negative = cytotoxicity": "3.61%"}, {"smiles": "O=S(=O)(O)c1ccccc1O", "activity change, negative = cytotoxicity": "0.558%"}, {"smiles": "CC(C)c1cccc(C(C)C)c1N", "activity change, negative = cytotoxicity": "0.142%"}, {"smiles": "O=C(O)C(O)[C@H](O)[C@@H](O)[C@H](O)[C@H](O)CO", "note": "(some centres not stated)", "activity change, negative = cytotoxicity": "-0.786%"}, {"smiles": "Cc1c(C)n(CCN(C)C)c2ccc(C(=O)OCCN(C)C)cc12", "activity change, negative = cytotoxicity": "-1.96% [at 42.5 µM]"}]}, {"test": "qHTS assay to identify small molecule antagonists of the retinoic acid receptor (RAR) signaling pathway (AID 1159552; also: nearly all actives have a fitted effect of over 50% in size; also: potency is read from the fitted curve at half-maximal effect)", "conditions": "C3RL4 RARE luciferase reporter, retinol-stimulated, 6 h; series mostly up to 92.4 µM; activity, negative = inhibition: at the top concentration", "summary_of_the_method": "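RARE-luc C3RL4 cells; cpds + 1 uM (final) retinol, 6 hr, 37 C/5% CO2; luciferase reagent, 30 min RT, luminescence readout. Inhibitors of retinol-driven signal scored.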", "values": [{"smiles": "Cn1ccc2cc3c(cc21)CCN3C(=O)Nc1cccnc1", "activity, negative = inhibition": "169% [at 19 µM]"}, {"smiles": "Oc1ccc2c(c1)OC[C@@H](N1CCC(O)(c3ccc(F)cc3)CC1)[C@H]2O", "activity, negative = inhibition": "153% [at 42.5 µM]"}, {"smiles": "O=C(O)Cc1cc(I)c(Oc2cc(I)c(O)c(I)c2)c(I)c1", "Potency": "42.4 µM (active)"}, {"smiles": "CCOC(=O)Cn1c(=O)sc2cccc(Cl)c21", "activity, negative = inhibition": "-13.1%"}, {"smiles": "COc1ccc2cc(C=O)ccc2c1", "activity, negative = inhibition": "54.1% [at 42.5 µM]"}, {"smiles": "Oc1cc(O)c2c(c1)O[C@H](c1ccc(O)c(O)c1)[C@H](O)C2", "activity, negative = inhibition": "16.7% [at 42.5 µM]"}, {"smiles": "OC[C@H]1O[C@@H]2O[C@H]3[C@H](O)[C@@H](O)[C@@H](O[C@H]4[C@H](O)[C@@H](O)[C@@H](O[C@H]5[C@H](O)[C@@H](O)[C@@H](O[C@H]6[C@H](O)[C@@H](O)[C@@H](O[C@H]7[C@H](O)[C@@H](O)[C@@H](O[C@H]8[C@H](O)[C@@H](O)[C@@H](O[C@H]9[C@H](O)[C@@H](O)[C@@H](O[C@H]1[C@H](O)[C@H]2O)O[C@@H]9CO)O[C@@H]8CO)O[C@@H]7CO)O[C@@H]6CO)O[C@@H]5CO)O[C@@H]4CO)O[C@@H]3CO", "activity, negative = inhibition": "0.684% [at 42.5 µM]"}, {"smiles": "N#CCc1ccccc1[N+](=O)[O-]", "activity, negative = inhibition": "-9.7%"}, {"smiles": "CCCCCCCCCCCCI", "activity, negative = inhibition": "0.769%"}, {"smiles": "CN(C)C(=O)Nc1ccccc1", "activity, negative = inhibition": "6.19%"}, {"smiles": "COc1ccc(NC(C)=O)cc1", "activity, negative = inhibition": "61.7%"}, {"smiles": "CCCC(C)CO", "note": "(configuration not stated)", "activity, negative = inhibition": "-11.1%"}, {"smiles": "NC1CCN(c2cccc(Cl)n2)CC1", "activity, negative = inhibition": "-5.32% [at 42.5 µM]"}, {"smiles": "CCCC(C)C(=O)O", "note": "(configuration not stated)", "activity, negative = inhibition": "18.1%"}, {"smiles": "C1C2OC2C2C1C1CC2C2OC12", "note": "(configuration not stated)", "activity, negative = inhibition": "56.9%"}, {"smiles": "CCC(=O)c1cccc(Cl)c1", "activity, negative = inhibition": "-3.74%"}, {"smiles": "O=S(=O)(c1cccc2cnccc12)N1CCCNCC1", "Potency": "29.8 µM (active)"}, {"smiles": "OCCCCCCO", "activity, negative = inhibition": "106%"}, {"smiles": "c1ccc(SCCSc2ccccc2)cc1", "activity, negative = inhibition": "115%"}, {"smiles": "Cc1ccccc1Br", "activity, negative = inhibition": "23.9%"}, {"smiles": "C(=C(c1ccccc1)c1ccccc1)c1ccccc1", "activity, negative = inhibition": "-21.4%"}, {"smiles": "COC(=O)c1ccc(C(=O)OC)c(C(=O)OC)c1", "activity, negative = inhibition": "10.2%"}, {"smiles": "CCCCCC[C@@H](CCC)C(=O)O", "activity, negative = inhibition": "-3.93% [at 42.5 µM]"}, {"smiles": "CCCCc1ccc2cccc(S(=O)(=O)O)c2c1", "activity, negative = inhibition": "0%"}, {"smiles": "C1=C\\CC/C=C\\CC/C=C\\CC/1", "activity, negative = inhibition": "7.99%"}, {"smiles": "COC(=O)C1=C(C)NC(C)=C(C(=O)OCC(C)=O)C1c1ccccc1[N+](=O)[O-]", "note": "(configuration not stated)", "activity, negative = inhibition": "8.48% [at 42.5 µM]"}, {"smiles": "CCN1CCCC1CNC(=O)c1cc(S(N)(=O)=O)ccc1OC", "note": "(configuration not stated)", "activity, negative = inhibition": "-11.8%"}, {"smiles": "COc1ccc(N=[N+]([O-])c2ccc(OC)cc2)cc1", "activity, negative = inhibition": "3.11%"}, {"smiles": "CNC(=O)c1c(I)c(NC(=O)CCCCC(=O)Nc2c(I)c(C(=O)O)c(I)c(C(=O)NC)c2I)c(I)c(C(=O)O)c1I", "activity, negative = inhibition": "48.6% [at 42.5 µM]"}, {"smiles": "CC1=CC(=O)CCC1", "activity, negative = inhibition": "-2.04%"}, {"smiles": "COc1ccc(COC=O)cc1", "activity, negative = inhibition": "11.1%"}, {"smiles": "O=S(=O)(O)c1ccccc1O", "activity, negative = inhibition": "9.07%"}, {"smiles": "CC(C)c1cccc(C(C)C)c1N", "activity, negative = inhibition": "3.3%"}, {"smiles": "O=C(O)C(O)[C@H](O)[C@@H](O)[C@H](O)[C@H](O)CO", "note": "(some centres not stated)", "activity, negative = inhibition": "-2.1%"}, {"smiles": "Cc1c(C)n(CCN(C)C)c2ccc(C(=O)OCCN(C)C)cc12", "activity, negative = inhibition": "23.3% [at 42.5 µM]"}]}]}
